# Reference: PubChem BioAssay
# For part of these data: Measured potencies and affinities stand elsewhere. The source made the active and inactive calls. Unless noted, the rule behind the calls is not given here.
# What was measured:
# [1] = antimalarial activity against Dd2 strain (AID 2302;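 active = growth inhibition above 50% at the single 2 µM test dose, taken to imply half-maximal potency below 2 µM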;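 note: 0% = DMSO untreated growth and 100% = chloroquine plus artemisinin killed control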); details: P. falciparum Dd2 in RBCs, LDH growth readout, 72 h; at 2 µM; stronger effect = higher value
# [2] = human hepatoma cell viability loss – ATP luminescence, cytotoxicity control for P. falciparum antimalarial project, primary screen (AID 2303;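 active = inhibition above 50%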;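 note: 0% = DMSO wells and 100% = digitonin-killed cells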); details: HepG2 viability, 24-48 h, at 10 µM, stronger effect = higher value
# [3] = molecular target: L-lactate dehydrogenase (Plasmodium falciparum (isolate CDC / Honduras)) (UniProt Q27743); assay: PfLDH activity inhibition – cell lysate, 3D7 strain, counter-screen for P. falciparum growth inhibition project (AID 2304);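 note: 0% = vehicle and 100% = reference inhibitor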; details: P. falciparum 3D7 crude extract, LDH APAD/NBT absorbance; at 2 µM; stronger effect = higher value
# [4] = inhibition of 3D7 malaria parasite growth – strain 3D7 (AID 2306);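 note: 0% = DMSO wells and 100% = chloroquine plus artemisinin control wells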; details: P. falciparum 3D7 erythrocytic growth, LDH absorbance, 72 h; at 2 µM; stronger effect = higher value
# [5] = molecular target: Calcium-dependent protein kinase 1 (Plasmodium falciparum (isolate 3D7)) (UniProt P62344); assay: PfCDPK1 kinase inhibitors, biochemical, TCAMS library (AID 1159585; cut-off not given, nearly all actives have IC50 up to about 0.98 µM;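 note: inhibitors leave more ATP so luminescence rises with inhibition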); details: recombinant PfCDPK1, Kinase-Glo ATP depletion luminescence
# [6] = molecular target: Plasmodium falciparum protein kinase 6 (PK6, PF3D7_1337100) (UniProt Q8IDW1); assay: PfPK6 kinase inhibitors, biochemical, TCAMS library (AID 1159586); details: recombinant PfPK6, Kinase-Glo ATP depletion luminescence
# [7] = molecular target: Protein kinase 7 (PK7), Plasmodium falciparum 3D7 (PF3D7_0213400) (UniProt Q7YTF7); assay: inhibition of Plasmodium PK7 catalytic activity – biochemical, TCAMS antimalarial set, Kinase-Glo luminescence (AID 1159587); details: recombinant PfPK7, Kinase-Glo ATP depletion luminescence
# [8] = molecular target: Calcium-dependent protein kinase 4 (Plasmodium falciparum (isolate 3D7)) (UniProt Q8IBS5); assay: PfCDPK4 kinase inhibitors, biochemical, TCAMS library (AID 1159588; cut-off not given, nearly all actives have IC50 up to about 0.91 µM); details: recombinant PfCDPK4, Kinase-Glo ATP depletion luminescence
# Calcium-dependent protein kinase 4 (Plasmodium falciparum (isolate 3D7)), sequence (Q8IBS5 whole entry, looked up): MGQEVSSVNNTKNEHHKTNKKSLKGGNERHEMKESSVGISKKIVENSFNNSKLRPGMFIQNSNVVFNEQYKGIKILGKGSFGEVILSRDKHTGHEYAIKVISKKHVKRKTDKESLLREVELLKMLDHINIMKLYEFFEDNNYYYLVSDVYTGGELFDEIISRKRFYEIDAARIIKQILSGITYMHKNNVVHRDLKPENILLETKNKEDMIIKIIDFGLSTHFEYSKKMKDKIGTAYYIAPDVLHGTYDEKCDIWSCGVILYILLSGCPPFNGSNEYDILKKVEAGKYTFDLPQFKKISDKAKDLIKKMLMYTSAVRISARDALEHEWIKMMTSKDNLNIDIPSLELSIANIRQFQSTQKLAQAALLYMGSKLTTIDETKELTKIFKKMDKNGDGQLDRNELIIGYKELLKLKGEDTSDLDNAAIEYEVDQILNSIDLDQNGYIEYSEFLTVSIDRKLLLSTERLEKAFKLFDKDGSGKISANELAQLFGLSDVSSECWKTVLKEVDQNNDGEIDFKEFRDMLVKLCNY
# Calcium-dependent protein kinase 1 (Plasmodium falciparum (isolate 3D7)), sequence (P62344 whole entry, looked up): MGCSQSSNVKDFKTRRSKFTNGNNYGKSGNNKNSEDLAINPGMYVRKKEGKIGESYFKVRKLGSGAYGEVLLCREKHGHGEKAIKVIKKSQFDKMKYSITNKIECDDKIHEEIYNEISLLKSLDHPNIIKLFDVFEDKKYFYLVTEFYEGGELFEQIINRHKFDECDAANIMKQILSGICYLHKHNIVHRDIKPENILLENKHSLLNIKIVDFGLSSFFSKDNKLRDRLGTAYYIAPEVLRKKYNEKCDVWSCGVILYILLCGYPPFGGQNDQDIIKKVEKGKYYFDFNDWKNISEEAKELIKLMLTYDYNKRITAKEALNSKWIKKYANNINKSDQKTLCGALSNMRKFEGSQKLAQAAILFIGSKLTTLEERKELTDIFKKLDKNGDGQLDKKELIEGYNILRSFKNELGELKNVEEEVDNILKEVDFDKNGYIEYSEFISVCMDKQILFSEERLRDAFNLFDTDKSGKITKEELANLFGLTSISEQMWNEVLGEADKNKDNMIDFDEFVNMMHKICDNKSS
# L-lactate dehydrogenase (Plasmodium falciparum (isolate CDC / Honduras)), sequence (Q27743 whole entry, looked up): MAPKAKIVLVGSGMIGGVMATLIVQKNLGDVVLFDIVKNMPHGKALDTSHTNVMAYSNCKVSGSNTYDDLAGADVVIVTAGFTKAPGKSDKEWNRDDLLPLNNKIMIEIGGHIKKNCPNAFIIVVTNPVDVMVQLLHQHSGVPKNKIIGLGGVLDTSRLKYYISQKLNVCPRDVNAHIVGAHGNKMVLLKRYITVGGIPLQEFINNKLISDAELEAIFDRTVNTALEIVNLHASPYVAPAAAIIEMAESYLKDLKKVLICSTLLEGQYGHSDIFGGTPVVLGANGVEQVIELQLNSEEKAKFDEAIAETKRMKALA
# Plasmodium falciparum protein kinase 6 (PK6, PF3D7_1337100), sequence (Q8IDW1 1-305): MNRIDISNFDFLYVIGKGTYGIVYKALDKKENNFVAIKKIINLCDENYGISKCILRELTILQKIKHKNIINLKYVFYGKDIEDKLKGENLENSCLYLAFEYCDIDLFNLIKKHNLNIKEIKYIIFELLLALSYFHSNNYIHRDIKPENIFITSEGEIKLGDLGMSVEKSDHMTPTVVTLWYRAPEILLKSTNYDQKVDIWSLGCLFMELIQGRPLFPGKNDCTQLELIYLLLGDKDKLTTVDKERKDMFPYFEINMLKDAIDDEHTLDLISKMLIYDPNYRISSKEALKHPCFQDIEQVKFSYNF
# Protein kinase 7 (PK7), Plasmodium falciparum 3D7 (PF3D7_0213400), sequence (Q7YTF7 1-343): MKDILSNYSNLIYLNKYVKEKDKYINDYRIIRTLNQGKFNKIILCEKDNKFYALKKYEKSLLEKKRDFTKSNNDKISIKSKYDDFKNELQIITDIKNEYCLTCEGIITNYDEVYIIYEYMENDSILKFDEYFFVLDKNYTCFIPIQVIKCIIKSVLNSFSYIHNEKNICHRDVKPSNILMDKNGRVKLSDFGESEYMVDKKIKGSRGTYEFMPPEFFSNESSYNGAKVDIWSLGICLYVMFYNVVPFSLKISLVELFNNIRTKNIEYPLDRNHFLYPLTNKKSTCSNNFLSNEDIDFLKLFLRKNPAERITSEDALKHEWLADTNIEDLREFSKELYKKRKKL
SMILES,growth inhibition [1],inhibition [2],inhibition [3],growth inhibition [4],outcome [5],outcome [6],outcome [7],outcome [8]
N#Cc1ccc(-c2ccc(C(=O)NC3CCN(CCN4CCc5c(cccc5C(F)(F)F)C4)CC3)cc2)cc1,51% (active),40% (inactive),-1% (inactive),98% (active),inactive,inactive,inactive,inactive
Nc1cc(-c2ccc(Br)cc2O)nc2ccccc12,50% (active),23% (inactive),0% (inactive),100% (active),inactive,inactive,inactive,inactive
c1ccc(-c2nc(NCCCn3ccnc3)cc(-c3ccncc3)n2)cc1,100% (active),42% (inactive),-8% (inactive),103% (active),inactive,inactive,inactive,inactive
O=C(C=Cc1ccc(Cl)c(Cl)c1)NCCCCCN1CCCC(CCCNC(=O)c2sc3ccccc3c2Cl)C1 (configuration not stated),32% (inactive),82% (active),-3% (inactive),88% (active),inactive,inactive,inactive,inactive
O=C(Nc1ccccc1O)C1CCN(c2ncnc3cc(-c4ccc(F)cc4)sc23)CC1,94% (active),10% (inactive),4% (inactive),97% (active),inactive,inactive,inactive,inactive
CS(=O)(=O)c1ccc(-c2cncc(Nc3cccc([N+](=O)[O-])c3)c2)cc1,70% (active),6% (inactive),-1% (inactive),97% (active),inactive,inactive,inactive,inactive
C[C@H]1CN(Cc2cccc(-c3cc(CNC(=O)c4cccc(CN5CCN(CCOc6ccccc6)CC5)c4)ccc3F)c2)CCN1,88% (active),59% (active),4% (inactive),91% (active),inactive,inactive,inactive,inactive
CN1CCN(CCCN(Cc2cccc(-c3ccc(CNC4CCCC4)cc3)c2)C(=O)CCC2CCCC2)CC1,84% (active),16% (inactive),-1% (inactive),97% (active),inactive,inactive,inactive,inactive
C[C@H](Cc1ccc(CCc2ccc(C[C@@H](C)NC[C@H](O)c3cccc(Cl)c3)cc2)cc1)NC[C@H](O)c1cccc(Cl)c1,92% (active),100% (active),2% (inactive),95% (active),inactive,inactive,inactive,inactive
Cc1cc(N[C@@H](Cc2ccccc2)C(=O)NCCOc2ccccc2)nc(NCCOc2ccccc2)n1,24% (inactive),-1% (inactive),-4% (inactive),98% (active),inactive,inactive,inactive,inactive
COc1ccccc1/C=C/C(=O)N(C)C1CCN(CCCCCNC(=O)/C=C/c2ccc(Cl)c(Cl)c2)C1 (configuration not stated),14% (inactive),10% (inactive),-14% (inactive),94% (active),inactive,inactive,inactive,inactive
c1cc(CN2CCCCC2)cc(-c2cccc(-c3nc4ccccc4[nH]3)c2)c1,37% (inactive),39% (inactive),0% (inactive),100% (active),inactive,inactive,inactive,inactive
COc1cc(NC(=O)/C=C/c2cccc3ccoc23)ccc1OCCN(C(C)C)C(C)C,5% (inactive),22% (inactive),2% (inactive),90% (active),inactive,inactive,inactive,inactive
CC(C)(C)c1ccc(-c2ccccc2CNC(=O)c2cccc(O)c2)cc1,88% (active),3% (inactive),-2% (inactive),99% (active),inactive,inactive,inactive,inactive
COc1ccc(Cl)cc1-c1nc(C(=O)NCCN2CCCCC2)c(C)s1,10% (inactive),16% (inactive),-7% (inactive),97% (active),inactive,inactive,inactive,inactive
CC(C)(C)c1ccc(CNCCOc2ccc(Nc3nnc(-c4ccc(-c5ncc[nH]5)cc4)o3)c3ccccc23)cc1,88% (active),43% (inactive),0% (inactive),100% (active),inactive,inactive,inactive,inactive
COc1cc(NCCCNCc2cn(S(=O)(=O)c3ccccc3)c3ccccc23)nc2ccccc12,77% (active),36% (inactive),4% (inactive),101% (active),inactive,inactive,inactive,inactive
O=C(Nc1ccc(Br)c(C(F)(F)F)c1)c1cccc([N+](=O)[O-])c1,3% (inactive),24% (inactive),-7% (inactive),94% (active),inactive,inactive,inactive,inactive
Nc1nc2ccc(S(=O)(=O)Nc3ccc(C(=O)N[C@@H](CCC(=O)O)C(=O)O)c(F)c3)cc2c(=O)[nH]1,16% (inactive),37% (inactive),4% (inactive),97% (active),inactive,inactive,inactive,inactive
COc1ccc(NC(=O)CCNc2ccnc(NCCc3ccc(F)cc3)n2)cc1,5% (inactive),4% (inactive),-3% (inactive),94% (active),inactive,inactive,inactive,inactive

SMILES,growth inhibition [1],inhibition [2],inhibition [3],growth inhibition [4],outcome [5],outcome [6],outcome [7],outcome [8]
CCCCc1ccc2[nH]cc(C(=O)OCC)c(=O)c2c1,96% (active),3% (inactive),5% (inactive),95% (active),inactive,inactive,inactive,inactive
O=C(NCc1cccnc1)C(c1cc2ccccc2o1)N1CCN(C(c2ccccc2)c2ccccc2)CC1 (configuration not stated),81% (active),12% (inactive),6% (inactive),95% (active),inactive,inactive,inactive,inactive
CCCN(CCC)C(C)CCC(C)Nc1c2ccc(Cl)cc2nc2ccc(OC)cc12 (configuration not stated),99% (active),41% (inactive),3% (inactive),101% (active),inactive,inactive,inactive,inactive
NC(=O)N1CCN(Cc2ccc(Br)cc2)CC1,0% (inactive),83% (active),-5% (inactive),96% (active),inactive,inactive,inactive,inactive
O=C(Nc1ccc(-c2cccc(-c3nc4ccc(F)cc4[nH]3)c2)cc1)Nc1ccc(Cl)c(Cl)c1,24% (inactive),68% (active),3% (inactive),99% (active),inactive,inactive,inactive,inactive
O=C(C=Cc1ccc(Cl)c(Cl)c1)NCCCCCN1CCCC(CCCNS(=O)(=O)c2cccc(C(F)(F)F)c2)C1 (configuration not stated),33% (inactive),81% (active),-3% (inactive),94% (active),inactive,inactive,inactive,inactive
CCN(CC)CCN(Cc1ccc(-c2ccc(C(F)(F)F)s2)cc1)C(=O)Cn1c(CCc2cccc(F)c2F)nc(=O)c2ccccc21,31% (inactive),43% (inactive),3% (inactive),94% (active),inactive,inactive,inactive,inactive
O=S(=O)(Nc1cc2c(cc1O)CCN(C1CCC1)CC2)c1ccc(Oc2ccc(F)cc2)cc1,52% (active),20% (inactive),0% (inactive),99% (active),inactive,inactive,inactive,inactive
NC1=NC(c2ccccc2)(c2ccccc2)C(=O)N1Cc1ccc(-c2ccncc2)cc1,74% (active),20% (inactive),5% (inactive),96% (active),inactive,inactive,inactive,inactive
CC(C)C[C@H](NC(=O)c1cc2ccccc2s1)C(=O)N[C@H]1CCN(Cc2ccc(OC[C@@H]3CCCN3C)c(Cl)c2)C1,81% (active),83% (active),-4% (inactive),101% (active),inactive,inactive,inactive,inactive
COc1ccc(N2CCN(CCCN3CCN(C(=O)c4ccc(/C=C/c5ccc(Cl)c(Cl)c5)cc4)CC3)CC2)c(OC)c1,52% (active),47% (inactive),-3% (inactive),93% (active),inactive,inactive,inactive,inactive
CC(C)(C)c1cc(C(=O)N2CCN(c3ncnc4ccsc34)CC2)n(Cc2ccccc2)n1,83% (active),2% (inactive),-8% (inactive),95% (active),inactive,inactive,inactive,inactive
COc1cc(Nc2ccnc3ccc(C(F)(F)F)cc23)ccc1OCCCc1ccccc1,51% (active),11% (inactive),-10% (inactive),99% (active),inactive,inactive,inactive,inactive
COc1cc2nc(NCc3nc4ccccc4[nH]3)nc(N)c2cc1OC,10% (inactive),3% (inactive),-2% (inactive),97% (active),inactive,inactive,inactive,inactive
COc1ccc2nccc(N(C)CC3(O)CCN(CC(O)c4ccc5c(c4)NC(=O)CS5)CC3)c2n1 (configuration not stated),-4% (inactive),1% (inactive),-5% (inactive),101% (active),inactive,inactive,inactive,inactive
NC(N)=NN=Cc1ccc2ccc3ccccc3c2c1,89% (active),34% (inactive),5% (inactive),101% (active),inactive,inactive,inactive,inactive
O=C1C=Cc2ccccc2/C1=C/c1sc(=NCc2ccccc2)n(Cc2ccccc2)c1O,98% (active),0% (inactive),-7% (inactive),98% (active),inactive,inactive,inactive,inactive
CCCC[C@H](NC(=O)O[C@H](COc1ccc(OCc2ccccc2)cc1)C(C)(C)C)C(=O)C(=O)Nc1ccn[nH]1,71% (active),21% (inactive),-1% (inactive),88% (active),inactive,inactive,inactive,inactive
COc1ccc(CCNCCCCCCNCCc2ccc(-c3ccccc3)cc2)cc1OC,35% (inactive),100% (active),1% (inactive),99% (active),inactive,inactive,inactive,inactive
